# Measured values reported in article PMC5540273 (PLoS ONE, 2017).
# How the values were obtained:
# Conditions in all cases: concentration: 1 μM, replicates: in singlicate; n = 1
# NEK5 = system: NEK5
# NEK6 = system: NEK6
# NEK7 = system: NEK7
# NEK9 = system: NEK9
# NIK = system: T1, NIK
# T1 construct: gene MAP3K14
# NIM1 = system: T2, NIM1
# T2 construct: gene MGC42105
# NLK = system: NLK
# OSR1 = system: T3, OSR1
# T3 construct: gene OXSR1
# PAK1 = system: PAK1
# PAK2 = system: PAK2
# PAK3 = system: PAK3
# PAK4 = system: PAK4
# PAK6 = system: PAK6
# PAK7 = system: PAK7
# PCTK1 = system: T4, PCTK1
# T4 construct: gene CDK16
# PCTK2 = system: T5, PCTK2
# T5 construct: gene CDK17
# PCTK3 = system: T6, PCTK3
# T6 construct: gene CDK18
# PDGFRA = system: PDGFRA
# PDGFRB = system: PDGFRB
# PDPK1 = system: PDPK1
# 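Further: KINOMEscan kinase panel screen.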
Compound,%Inh (NEK5) [%],%Inh (NEK6) [%],%Inh (NEK7) [%],%Inh (NEK9) [%],%Inh (NIK) [%],%Inh (NIM1) [%],%Inh (NLK) [%],%Inh (OSR1) [%],%Inh (PAK1) [%],%Inh (PAK2) [%],%Inh (PAK3) [%],%Inh (PAK4) [%],%Inh (PAK6) [%],%Inh (PAK7) [%],%Inh (PCTK1) [%],%Inh (PCTK2) [%],%Inh (PCTK3) [%],%Inh (PDGFRA) [%],%Inh (PDGFRB) [%],%Inh (PDPK1) [%]
CS(=O)(=O)Cc1ccc(Nc2nccc(-c3c(-c4cccc(NC(=O)C5CCCCC5)c4)nn4ncccc34)n2)cc1 [GSK350559],15,4,18,0,0,32,1,22,7,8,0,13,19,2,20,0,12,53,93.9,1
CC[C@@H]1CO[C@H](C(=O)Nc2ccccc2)CN1c1cc(-c2ccc3c(N)n[nH]c3c2)nc(NC)n1 [GSK2376236],19,0,0,19,0,0,17,14,15,7,0,0,3,7,3,11,0,0,20,94.6
CNc1cc(-c2ccc3c(N)n[nH]c3c2)nc(N)n1 [GSK2224810],14,0,0,0,26,20,27,0,0,0,0,0,0,17,0,16,0,0,44,–
Fc1ccc(-c2nc[nH]c2-c2ccncc2)cc1 [SB-217360],0,0,0,0,20,4,49,0,23,25,0,13,2,0,0,0,0,0,0,0
COc1ccc(CSc2nnc(-c3ccc4ncsc4c3)o2)cc1C(F)(F)F,0,0,0,0,0,0,0,0,16,16,9,0,9,1,0,0,0,0,0,10
Cc1c(Cn2c3ccccc3n3c(=O)cc(N4CCOCC4)nc23)cccc1C(F)(F)F [GSK2306394],0,0,17,9,61,7,0,3,12,7,23,0,0,0,0,0,5,11,25,0
COC(=O)c1cccc(NC(=O)NC2CCN(c3ccnc(Nc4ccc(OC)cc4)n3)C2)c1 (stereo not drawn) [GSK1379746],23,0,0,0,8,53,35,0,0,0,0,0,0,0,0,0,0,0,35,0
Fc1ccc(-c2nn3cccc(F)c3c2-c2ccncc2)cc1 [GW475620],0,2,1,0,37,21,61,2,0,3,20,0,0,0,6,0,0,0,3,0
Cl.Cl.Cl.N#Cc1ccc(CCNc2nccc(-c3cccc(CN4CCNCC4)c3)n2)cc1 [GSK2137462],33,0,0,27,0,3,24,9,24,21,6,0,8,12,0,0,0,0,34,8
COc1ccc(Nc2nccc(-c3ccc(NC(=O)c4cc5cc(F)ccc5[nH]4)cc3)n2)cc1 [GSK1229496],14,0,0,0,30,0,23,8,0,0,0,0,0,5,0,0,0,0,47,0
COc1ccc(Nc2nccc(N3CCC(NC(=O)c4cc5ccccc5s4)C3)n2)cc1 (stereo not drawn) [GSK1379738],19,0,0,0,1,9,20,0,2,0,0,0,2,0,15,0,0,0,26,0
